# Compounds without any hit were thinned out: in the full panel of roughly 83,000, 20% have a hit.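 Cell lines were cultured in 96-well plates, exposed to a single compound concentration, and assessed for percent growth 48 hours later.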 Values without a mark were called inactive. The source made the active and inactive calls. How the source made its calls: active means growth percent below 10; inactive means the rest.
# Tests used:
# Assay in all cases: NCI-60 one-dose screen, 48 h (100 = growth as untreated, 0 = no growth, -100 = all killed)
# Conditions in all cases: 10 µM unless noted
# [1] = tested on: NCI-H23 lung
# [2] = tested on: NCI-H226 lung
# [3] = tested on: NCI-H322M lung
# [4] = tested on: HOP-62 NSCLC
# [5] = tested on: NCI-H460 lung
# [6] = tested on: HOP-92 NSCLC
# [7] = tested on: NCI-H522 lung
# [8] = tested on: A549/ATCC NSCLC
# [9] = tested on: 786-0 renal
# [10] = tested on: COLO 205 colon
# [11] = tested on: DU-145 prostate
# [12] = tested on: K-562 leukemia
# [13] = tested on: MALME-3M melanoma
# [14] = tested on: MDA-MB-231 breast
# [15] = tested on: RXF 393 renal
# [16] = tested on: SF-268 CNS
# [17] = tested on: SF-295 CNS
# [18] = tested on: SF-539 CNS
# [19] = tested on: UACC-257 melanoma
# [20] = tested on: M14 melanoma
SMILES,growth [1],growth [2],growth [3],growth [4],growth [5],growth [6],growth [7],growth [8] [%],growth [9],growth [10],growth [11],growth [12],growth [13],growth [14],growth [15],growth [16] [%],growth [17],growth [18],growth [19],growth [20]
COc1cc(-c2csc(NC(=O)c3cc(-n4cnc(C)c4)cc(C(F)(F)F)c3)n2)cc(OC)c1OC,61.2%,58%,67%,72.4%,33.8%,6.13% (active),38.5%,60.2,60.2%,84.9%,56.4%,26.8%,67.7%,61.3%,66.7%,68.6,57.9%,90.9%,81.9%,66.7%
COc1ccc(C2c3sc4c(F)cccc4c3Oc3nc[nH]c(=O)c32)cc1 (stereo not given),78.4%,66.6%,68.6%,79.5%,82.7%,59.4%,80.1%,88.8,91.8%,108%,98.2%,72.2%,94.4%,72.7%,72.3%,82,88%,77.4%,105%,91.4%
O=C(CCCCC1CCSS1)Nc1ncnc2n[nH]c(-c3ccc(Oc4ccccc4)cc3)c12 (stereo not given),59.2%,94.2%,79.5%,65.6%,2.83% (active),97.9%,70.3%,37,117%,88.9%,65.6%,9.6% (active),109%,68.3%,113%,72.4,102%,106%,95.2%,-62.8% (active)
Cc1cc(Cl)ccc1NC(=O)c1cc2ccccc2cc1O,7.5% (active),33.5%,-1.74% (active),33.9%,2.76% (active),-12.1% (active),-8.43% (active),20.8,28.4%,99.8%,31.1%,9.93% (active),7.3% (active),23.7%,28%,30.8,8.91% (active),22.6%,-5.38% (active),30.4%
C=C1C(=O)O[C@H]2[C@H]1CC/C(COC(=O)CCSCCC(=O)OC/C1=C/CC[C@@]3(C)O[C@H]3[C@H]3OC(=O)C(=C)[C@@H]3CC1)=C\CC[C@@]1(C)O[C@@H]21,9.21% (active),-39.5% (active),80.5%,86.9%,9.87% (active),-50.2% (active),-75.8% (active),71.1,-21.9% (active),-72.3% (active),20.1%,2.89% (active),-13.7% (active),-52.1% (active),-95.3% (active),24.2,62.7%,-15.1% (active),-13.7% (active),-12% (active)
O=C1Nc2ccccc2/C1=C\c1nc(-c2ccccc2F)n2ccccc12,33.2%,-1.5% (active),26%,-1.47% (active),-20.4% (active),40.4%,-23% (active),26.5,-34.5% (active),72.8%,-26.7% (active),74.1%,34.4%,8.66% (active),-42.7% (active),24.7,38.1%,-1.95% (active),45.7%,53.4%
OB(O)c1cccc(-c2nc3ccc4[nH]ncc4c3c3c2CCCC3)c1,73%,81.6%,45%,42.3%,32.6%,47.6%,62.9%,41.8,41.4%,41.7%,50.3%,52.6%,120%,26.1%,13.6%,37.9,71.6%,20.9%,103%,64.8%
CCO/C=N/C1=C(C#N)C(c2ccc(OC)cc2)c2sc3c(F)cccc3c2O1 (stereo not given),48.9%,63%,51.5%,49.5%,12.7%,62.6%,0.128% (active),43.3,33.3%,39.2%,35.8%,15.1%,60%,34.6%,3.81% (active),44.2,16.6%,-23.7% (active),71.6%,22.6%

# — PubChem BioAssay (NCI)
